Records with an inconclusive call do not appear. Activity calls are given as the source filed them. Unless noted, calls come from the whole dose curve.
Tests used:
[1] = molecular target: Peroxisome proliferator-activated receptor delta (Homo sapiens) (UniProt Q03181); experiment: qHTS assay to identify small molecule agonists of the peroxisome proliferator-activated receptor delta (PPARd) signaling pathway (AID 743212)
Summary of the method: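 Tox21 library screened in GeneBLAzer PPARd UAS-bla HEK293H cells. After compound treatment at 37 C, a FRET-based beta-lactamase substrate was applied for 2 h and fluorescence recorded.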

[2] = molecular target: Peroxisome proliferator-activated receptor delta (Homo sapiens) (UniProt Q03181); experiment: qHTS assay to identify small molecule antagonists of the peroxisome proliferator-activated receptor delta (PPARd) signaling pathway (AID 743215; active = well fitted inhibition curve with a large enough effect in the signal ratio in the repeat runs, not every such curve was filed as active; the % refers to the signal ratio;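 note: cells stimulated with agonist L165041 at 300 nM final during compound exposure; series mostly up to about 62 µM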)
Summary of the method: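 Screen format: qHTS, antagonist mode. HEK293H PPARd-bla cells received compound and 300 nM L165041 (final), 17 h, 37 C. Beta-lactamase detected via FRET substrate fluorescence, 2 h, room temperature.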

[3] = molecular target: Bile acid receptor (Homo sapiens) (UniProt Q96RI1); experiment: qHTS assay to identify small molecule antagonists of the farnesoid-X-receptor (FXR) signaling pathway (AID 743217; active = well fitted inhibition curve with a large enough effect in the signal ratio in the repeat runs, not every such curve was filed as active; the % refers to the signal ratio)
Chain of Bile acid receptor (Homo sapiens) (Q96RI1 whole entry, looked up): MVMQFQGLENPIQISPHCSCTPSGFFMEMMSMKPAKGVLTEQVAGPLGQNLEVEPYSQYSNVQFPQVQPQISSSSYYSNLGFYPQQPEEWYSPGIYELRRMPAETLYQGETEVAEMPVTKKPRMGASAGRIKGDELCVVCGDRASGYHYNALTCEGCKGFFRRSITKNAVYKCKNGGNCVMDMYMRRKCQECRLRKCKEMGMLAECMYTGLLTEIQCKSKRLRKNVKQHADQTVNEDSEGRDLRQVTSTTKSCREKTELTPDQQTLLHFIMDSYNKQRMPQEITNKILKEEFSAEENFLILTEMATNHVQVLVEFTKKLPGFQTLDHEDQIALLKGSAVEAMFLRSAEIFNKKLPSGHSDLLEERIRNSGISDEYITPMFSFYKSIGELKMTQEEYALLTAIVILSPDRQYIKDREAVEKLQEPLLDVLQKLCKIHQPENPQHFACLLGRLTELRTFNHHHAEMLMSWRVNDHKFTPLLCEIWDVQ
Summary of the method: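 Quantitative HTS, beta-lactamase reporter format: FXR-UAS-bla HEK 293T cells co-treated 16 h at 37 °C with compounds and 50 uM final chenodeoxycholic acid, then read by B/G FRET fluorescence.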

[4] = qHTS assay to identify small molecule agonists of the farnesoid-X-receptor (FXR) signaling pathway - cell viability counter screen (AID 743218; active = well fitted curve in the direction sought with a large enough effect in the repeat runs; an effect the other way counts as inactive or inconclusive; note: nearly all actives have a fitted effect of over 45% in size)
Summary of the method: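 Same-well cytotoxicity check on FXR-UAS-bla HEK 293T cells: 5 h attachment, 16 h compound at 37 C, CellTiter-Glo luminescence read at room temperature after 30 min.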

[5] = molecular target: Bile acid receptor (Homo sapiens) (UniProt Q96RI1); experiment: qHTS assay to identify small molecule agonists of the farnesoid-X-receptor (FXR) signaling pathway (AID 743220; active = well fitted activation curve with a large enough effect in the signal ratio in the repeat runs, not every such curve was filed as active; the % refers to the signal ratio)
Summary of the method: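 FXR-UAS-bla HEK 293T cells carrying a UAS-driven beta-lactamase reporter were plated for 5 h at 37C/5% CO2, then exposed to DMSO-dissolved Tox21 10K compounds for 16 h at 37C. A LiveBLAzer B/G FRET substrate was loaded for 2 h at room temperature before fluorescence reading.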

[6] = qHTS assay to identify small molecule antagonists of the farnesoid-X-receptor (FXR) signaling pathway - cell viability counter screen (AID 743221; active = well fitted cell-killing curve with a large enough effect in the repeat runs, not every such curve was filed as active; note: nearly all actives have a fitted effect of over 50% in size)
Summary of the method: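 Compound effects on cell number were measured as CellTiter-Glo luminescence in HEK 293T cells expressing FXR-UAS-bla, after 16 h at 37 C with 50 uM CDCA (final).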

[7] = molecular target: Vitamin D3 receptor (Homo sapiens) (UniProt P11473); experiment: qHTS assay to identify small molecule agonists of the vitamin D receptor (VDR) signaling pathway (AID 743222)
Chain of Vitamin D3 receptor (Homo sapiens) (P11473 whole entry, looked up): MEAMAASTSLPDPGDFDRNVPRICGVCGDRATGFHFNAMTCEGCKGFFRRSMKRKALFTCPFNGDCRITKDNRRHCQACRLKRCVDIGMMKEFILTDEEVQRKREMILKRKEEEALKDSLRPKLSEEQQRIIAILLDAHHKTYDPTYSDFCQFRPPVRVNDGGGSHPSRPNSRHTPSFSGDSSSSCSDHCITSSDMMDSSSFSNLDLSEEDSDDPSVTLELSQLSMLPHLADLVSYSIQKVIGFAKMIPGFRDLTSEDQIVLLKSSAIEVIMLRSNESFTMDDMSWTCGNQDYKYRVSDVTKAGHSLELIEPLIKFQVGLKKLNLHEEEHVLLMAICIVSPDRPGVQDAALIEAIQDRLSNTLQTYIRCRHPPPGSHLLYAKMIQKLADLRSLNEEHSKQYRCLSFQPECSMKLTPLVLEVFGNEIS
Summary of the method: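 Using LiveBLAzer B/G FRET detection, agonism was scored in VDR-bla cells exposed overnight (16 h, 37C) to DMSO-dissolved compounds; substrate incubation was 2 h at room temperature.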

[8] = qHTS assay to identify small molecule agonists of the vitamin D receptor (VDR) signaling pathway - cell viability counter screen (AID 743224; active = well fitted curve in the direction sought with a large enough effect in the repeat runs; an effect the other way counts as inactive or inconclusive; note: series mostly up to about 63 µM; nearly all actives have a fitted effect of over 50% in size)
Summary of the method: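 Counter screen for cytotoxicity: VDR-bla cells at 2,000 cells/well, 16 h compound exposure, then CellTiter-Glo luminescence after the beta-lactamase measurement.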

[9] = qHTS assay to identify small molecule agonists of the NFkB signaling pathway - cell viability counter screen (AID 1159515); note: series mostly up to about 61 µM; nearly all actives have a fitted effect of over 55% in size
Summary of the method: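 Counter screen run alongside the NFkB-bla agonist assay: ME-180 reporter cells exposed to compounds for 5 hr, then lysed with CellTiter-Glo in the same wells. Luminescence, read after 30 min, reflects viable cells.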

[10] = qHTS assay to identify small molecule agonists of the endoplasmic reticulum stress response signaling pathway (AID 1159516; active = well fitted activation curve with a large enough effect in the signal ratio in the repeat runs, not every such curve was filed as active; the % refers to the signal ratio)
Summary of the method: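 For this screen, HeLa cells stably carrying beta-lactamase under the ER stress response element received test compounds, positive controls or DMSO for 5 hr at 37 C; B/G FRET substrate was then added and dual-wavelength emission recorded.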

[11] = qHTS assay to identify small molecule agonists of the endoplasmic reticulum stress response signaling pathway - cell viability counter screen (AID 1159517); note: series mostly up to about 61 µM; nearly all actives have a fitted effect of over 50% in size
Summary of the method: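 In parallel with the ESRE reporter read, cytotoxicity was scored by CellTiter-Glo luminescence (30 min, room temperature) on HeLa ESRE-bla cells dosed for 5 hr.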

[12] = qHTS assay to identify small molecule antagonists of the retinoid-related orphan receptor gamma (ROR-gamma) signaling pathway - cell viability counter screen (AID 1159520; active = well fitted curve in the direction sought with a large enough effect in the repeat runs; an effect the other way counts as inactive or inconclusive; note: nearly all actives have a fitted effect of over 50% in size)
Summary of the method: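 Tet-on ROR gamma CHO cells were given compounds for 2 hr, then doxycycline hyclate at 1 uM final, and incubated 16 hr at 37 C. Viability was measured as ATP content by CellTiter-Glo luminescence.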

[13] = molecular target: Nuclear receptor ROR-gamma (Homo sapiens) (UniProt P51449); experiment: qHTS assay to identify small molecule antagonists of the retinoid-related orphan receptor gamma (ROR-gamma) signaling pathway (AID 1159521; active = well fitted curve in the direction sought with a large enough effect in the repeat runs; an effect the other way counts as inactive or inconclusive)
Summary of the method: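 Screening format: cell-based luciferase reporter in CHO cells with doxycycline-inducible RORγ. Compound pre-exposure lasts 2 h, doxycycline is 1 uM final, induction runs 16 h at 37 C, and ONE-Glo luminescence is read.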

[14] = qHTS assay to identify small molecule agonists of the AP-1 signaling pathway - cell viability counter screen (AID 1159525); note: nearly all actives have a fitted effect of over 55% in size
Summary of the method: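 Same-well cytotoxicity counter screen of the Tox21 10K library in ME-180 cells. The readout is ATP-dependent luminescence after 5 h compound treatment. Data are normalised to DMSO and tetra n-octyl ammonium bromide controls.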

[15] = qHTS assay to identify small molecule agonists of the AP-1 signaling pathway (AID 1159526)
[16] = molecular target: Retinoic acid receptor RXR-alpha (Homo sapiens) (UniProt P19793); experiment: qHTS assay to identify small molecule agonists of the RXR signaling pathway (AID 1159527); note: nearly all actives have a fitted effect of over 35% in size
Chain of Retinoic acid receptor RXR-alpha (Homo sapiens) (P19793 whole entry, looked up): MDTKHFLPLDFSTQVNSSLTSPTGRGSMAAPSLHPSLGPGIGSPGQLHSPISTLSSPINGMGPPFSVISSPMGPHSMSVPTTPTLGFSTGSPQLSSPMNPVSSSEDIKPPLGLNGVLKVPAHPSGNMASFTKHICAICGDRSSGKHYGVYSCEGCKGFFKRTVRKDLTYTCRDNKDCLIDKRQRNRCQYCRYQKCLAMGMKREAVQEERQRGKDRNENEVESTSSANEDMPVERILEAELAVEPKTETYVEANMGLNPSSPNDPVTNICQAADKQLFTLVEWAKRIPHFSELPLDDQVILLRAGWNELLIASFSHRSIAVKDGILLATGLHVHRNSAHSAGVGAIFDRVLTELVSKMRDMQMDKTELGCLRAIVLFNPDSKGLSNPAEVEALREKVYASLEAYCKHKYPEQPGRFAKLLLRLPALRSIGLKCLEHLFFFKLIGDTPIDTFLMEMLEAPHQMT
Summary of the method: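 Fluorescence ratio readout (460 vs 530 nm) from GeneBLAzer RXR-alpha HEK 293T cells after 16 hr compound treatment; cells seeded 5 hr beforehand in low-serum, charcoal-stripped medium.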

[17] = qHTS assay to identify small molecule antagonists of the peroxisome proliferator-activated receptor delta (PPARd) signaling pathway - cell viability counter screen (AID 743213; active = well fitted curve in the direction sought with a large enough effect in the repeat runs; an effect the other way counts as inactive or inconclusive; note: nearly all actives have a fitted effect of over 50% in size)
Summary of the method: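 Cytotoxicity counter screen: CellTiter-Glo luminescence read 30 min after addition, in the same wells as the reporter assay. There, PPARd UAS-bla HEK293H cells (3000/well) were treated 17 h at 37 C with compound and 300 nM L165041.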

[18] = qHTS assay to identify small molecule antagonists of the vitamin D receptor (VDR) signaling pathway - cell viability counter screen (AID 743225; active = well fitted curve in the direction sought with a large enough effect in the repeat runs; an effect the other way counts as inactive or inconclusive; note: nearly all actives have a fitted effect of over 50% in size)
Summary of the method: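 In this counter screen, VDR-bla HEK 293T cells receive test compound plus 3 nM final calcitriol for 16 h at 37C. Room-temperature steps of 2 h with the beta-lactamase substrate, then 30 min with CellTiter-Glo, precede the luminescence read.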

[19] = molecular target: Vitamin D3 receptor (Homo sapiens) (UniProt P11473); experiment: qHTS assay to identify small molecule antagonists of the vitamin D receptor (VDR) signaling pathway (AID 743223; active = well fitted inhibition curve with a large enough effect in the signal ratio in the repeat runs, not every such curve was filed as active; the % refers to the signal ratio)
Summary of the method: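 Beta-lactamase activity in VDR-bla cells is measured by FRET substrate fluorescence (2 h, room temperature) after cells spend 16 h at 37C with test compound and 3 nM final 1alpha,25-dihydroxyvitamin D3.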

Measured: Potency

Chain of Peroxisome proliferator-activated receptor delta (Homo sapiens) (Q03181 whole entry, looked up): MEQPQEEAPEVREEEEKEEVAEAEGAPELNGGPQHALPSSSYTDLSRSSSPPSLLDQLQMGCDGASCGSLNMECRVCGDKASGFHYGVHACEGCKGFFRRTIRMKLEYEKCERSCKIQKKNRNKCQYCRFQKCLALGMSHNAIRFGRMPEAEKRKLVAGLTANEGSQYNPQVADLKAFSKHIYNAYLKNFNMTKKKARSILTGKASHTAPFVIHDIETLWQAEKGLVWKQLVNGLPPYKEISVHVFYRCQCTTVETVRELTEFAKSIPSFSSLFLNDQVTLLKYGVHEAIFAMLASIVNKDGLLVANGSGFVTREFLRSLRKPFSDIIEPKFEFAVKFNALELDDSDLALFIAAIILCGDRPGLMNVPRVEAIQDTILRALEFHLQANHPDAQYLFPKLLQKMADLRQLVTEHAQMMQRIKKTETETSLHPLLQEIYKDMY

O=C(O)C(Cl)Br (configuration not stated)
not listed: [17] | [18] | [19]
inactive: all other assays above

CCC1(CC)C(=O)C=CNC1=O
not listed: [1] | [3] | [5] | [7] | [19]
inactive: all other assays above

C/C=C/CC#N
not listed: [2] | [3] | [7] | [19]
inactive: all other assays above

CC(C)(N)Cc1ccc(Cl)cc1
not listed: [3] | [5] | [17] | [19]
inactive: all other assays above

O=C(Cl)C(Cl)Cl
not listed: [3] | [5] | [18]
inactive: all other assays above

C=C(C)[C@H]1CN[C@H](C(=O)O)[C@H]1CC(=O)O
not listed: [3] | [5] | [18]
inactive: all other assays above

CCCN1CCC[C@@H]2Cc3[nH]ncc3C[C@H]21
not listed: [1] | [2] | [7] | [17] | [19]
inactive: all other assays above

Cc1ccc(S(=O)(=O)N[C@@H](CCCCN)C(=O)CCl)cc1
not listed: [1] | [2] | [7] | [19]
inactive: all other assays above

CCOC1Oc2ccc(OS(C)(=O)=O)cc2C1(C)C (configuration not stated)
not listed: [3] | [5] | [18] | [19]
inactive: all other assays above

CCCOC(=O)Cc1ccc(OCC(=O)N(CC)CC)c(OC)c1
not listed: [1] | [2] | [7] | [17] | [19]
inactive: all other assays above

S=C=S
not listed: [1] | [2] | [3] | [5]
inactive: all other assays above

COP(=O)(OC)O/C(C)=C/C(=O)N(C)C
not listed: [1] | [2] | [3] | [4] | [5] | [18]
inactive: all other assays above

CCCC[N+](=O)[O-]
not listed: [1] | [2]
inactive: all other assays above

Cn1c(N)nc2c3cccnc3ccc21
not listed: [1] | [19]
inactive: all other assays above

CCC(C)(C#N)N=NC(C)(C#N)CC (configuration not stated)
not listed: [3] | [5] | [7] | [17] | [19]
inactive: all other assays above

C=CC=O
not listed: [2] | [3] | [5] | [8] | [17]
inactive: all other assays above

COc1cccc([C@@]2(O)CCCC[C@@H]2CN(C)C)c1
not listed: [2] | [3] | [5] | [7] | [19]
inactive: all other assays above

CN(C)C1CCCCC1
not listed: [3] | [5] | [17]
inactive: all other assays above

CCOP(=O)(CN(CCO)CCO)OCC
not listed: [3] | [5] | [17]
inactive: all other assays above

O=[N+]([O-])CCO
inactive: [4] | [8] | [9] | [10] | [11] | [12] | [13] | [14] | [15] | [16]

CCSC(=O)Cl
not listed: [1] | [2] | [19]
inactive: all other assays above

— PubChem BioAssay (Tox21)
